Out of some 5,500 compounds screened, about 2,000 (36%) were called active. Roughly 18% stayed inconclusive and do not appear here. No stated cut-off is given here; in the data, active means normalized growth mostly below about 0.91 (no sharp cut-off); inconclusive means no clear call, values can overlap the other calls; inactive means mostly above about 0.92. Some of the results follow.
Test: chemical genetic growth profiling, strain panel (AID 1159580);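 further: tested at 20 µM; growth read once vehicle control cultures reached saturation at 30 °C; 1 = growth at the plate median or of vehicle wells; lower values mean less growth of the strain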
Settings: S. cerevisiae deletion strains, growth OD

Measured: normalized growth

CC1=C(/C=C/C(C)=C/C=C/C(C)=C/C=C/C=C(C)/C=C/C=C(C)/C=C/C2=C(C)C(=O)C(O)CC2(C)C)C(C)(C)CC(O)C1=O (stereo not drawn)
inactive: locus YAL021C, strain ccr4, hits give low values 1.04 | locus YAL026C, strain drs2, hits give low values 1.07 | locus YAL030W, strain snc1, hits give low values 1.03 | locus YBL061C, strain skt5, hits give low values 1.03 | locus YBR009C, strain hhf1, hits give low values 1.05 | locus YBR021W, strain FUR4, hits give low values 0.962 | locus YBR023C, strain chs3, hits give low values 1.03 | locus YBR229C, strain ROT2, hits give low values 0.942 | locus YBR231C, strain swc5, hits give low values 1.05 | locus YBR279W, strain paf1, hits give low values 1.02 | locus YCL011C, strain gbp2, hits give low values 1.04 | locus YCL016C, strain dcc1, hits give low values 1.02 | locus YCL029C, strain bik1, hits give low values 0.973 | locus YCL061C, strain MRC1, hits give low values 1.07 | locus YCL069W, strain vba3, hits give low values 1.05 | locus YCR088W, strain abp1, hits give low values 1.06 | locus YDL005C, strain med2, hits give low values 1.05 | locus YDL035C, strain GPR1, hits give low values 0.939 | locus YDL040C, strain nat1, hits give low values 1.01 | locus YDL074C, strain BRE1, hits give low values 0.981 | locus YDL101C, strain DUN1, hits give low values 0.986 | locus YDL185W, strain tfp1, hits give low values 0.964 | locus YDL192W, strain arf1, hits give low values 0.988 | locus YDR001C, strain nth1, hits give low values 1.07 | locus YDR069C, strain doa4, hits give low values 1.04 | locus YDR101C, strain arx1, hits give low values 0.985 | locus YDR137W, strain rgp1, hits give low values 1.02 | locus YDR159W, strain sac3, hits give low values 1.04 | locus YDR162C, strain NBP2, hits give low values 0.947 | locus YDR195W, strain ref2 1.12 | locus YDR297W, strain sur2, hits give low values 1.03 | locus YDR318W, strain mcm21, hits give low values 0.983 | locus YDR334W, strain swr1, hits give low values 1.07 | locus YDR335W, strain msn5, hits give low values 1.05 | locus YDR388W, hits give low values 0.992 | locus YDR392W, strain spt3, hits give low values 1.04 | locus YDR502C, strain sam2, hits give low values 0.993 | locus YEL003W, strain gim4, hits give low values 1.04 | locus YEL037C, strain rad23, hits give low values 1.05 | locus YEL061C, strain CIN8 (second series), hits give low values 1.05 | locus YEL061C, strain CIN8, hits give low values 0.981 | locus YER015W, strain faa2, hits give low values 1.04 | locus YER016W, strain bim1, hits give low values 1.03 | locus YER110C, hits give low values 0.992 | locus YER111C, strain swi4, hits give low values 1.07 | locus YER155C, strain BEM2 (second series), hits give low values 1.09 | locus YER155C, strain BEM2, hits give low values 0.998 | locus YER167W, strain BCK2, hits give low values 0.984 | locus YFR010W, strain ubp6, hits give low values 1.08 | locus YGL078C, strain dbp3, hits give low values 0.99 | locus YGL086W, strain mad1, hits give low values 0.997 | locus YGL167C, strain pmr1, hits give low values 1.04 | locus YGL173C, strain kem1, hits give low values 1.03 | locus YGL227W, strain vid30, hits give low values 1.08 | locus YGL240W, strain doc1, hits give low values 1.03 | locus YGL248W, strain PDE1, hits give low values 0.987 | locus YGL253W, strain hxk2, hits give low values 1.05 | locus YGR135W, strain pre9, hits give low values 0.992 | locus YGR229C, strain SMI1, hits give low values 0.982 | locus YGR252W, strain gcn5, hits give low values 0.944 | locus YHR013C, strain ard1, hits give low values 1.02 | locus YHR027C, strain rpn1, hits give low values 1.03 | locus YHR030C, strain SLT2, hits give low values 0.984 | locus YHR079C, strain IRE1 (second series), hits give low values 0.996 | locus YHR094C, strain hxt1, hits give low values 0.988 | locus YHR129C, strain ARP1, hits give low values 0.996 | locus YHR142W, strain chs7, hits give low values 1.07 | locus YHR200W, strain rpn10, hits give low values 0.988 | locus YIL066C, strain RNR3, hits give low values 0.907 | locus YIL073C, strain SPO22, hits give low values 1.02 | locus YIL125W, strain kgd1, hits give low values 0.99 | locus YIR030C, strain dcg1, hits give low values 1.01 | locus YJL092W, strain hpr5, hits give low values 1.07 | locus YJL095W, strain BCK1 (second series), hits give low values 1.03 | locus YJL095W, strain BCK1, hits give low values 1.06 | locus YJL115W, strain asf1, hits give low values 1.08 | locus YJL129C, strain trk1, hits give low values 1.07 | locus YJL134W, strain LCB3, hits give low values 0.98 | locus YJL154C, strain vps35, hits give low values 1.05 | locus YJL164C, strain tpk1, hits give low values 1.02 | locus YJL166W, strain qcr8, hits give low values 1.02 | locus YJL168C, strain set2, hits give low values 0.989 | locus YJL187C, strain SWE1 (second series), hits give low values 1.01 | locus YJL187C, strain SWE1, hits give low values 1.02 | locus YJR043C, strain POL32, hits give low values 0.929 | locus YKL009W, strain mrt4, hits give low values 0.994 | locus YKL068W, hits give low values 0.981 | locus YKL085W, strain MDH1 (second series), hits give low values 0.996 | locus YKL085W, strain MDH1, hits give low values 0.996 | locus YKL160W, strain elf1, hits give low values 1.02 | locus YKR001C, strain vps1, hits give low values 0.992 | locus YKR091W, strain srl3, hits give low values 1.03 | locus YLL001W, strain dnm1, hits give low values 1.05 | locus YLL026W, hits give low values 1.02 | locus YLL041C, strain sdh2, hits give low values 1.03 | locus YLR027C, strain aat2, hits give low values 1.03 | locus YLR039C, strain RIC1, hits give low values 0.981 | locus YLR058C, strain SHM2, hits give low values 0.971 | locus YLR102C, strain apc9, hits give low values 0.993 | locus YLR221C, strain rsa3, hits give low values 1.03 | locus YLR258W, strain gsy2, hits give low values 1.03 | locus YLR262C, strain YPT6 (second series), hits give low values 0.986 | locus YLR262C, strain YPT6, hits give low values 1.01 | locus YLR268W, strain sec22, hits give low values 0.999 | locus YLR320W, strain mms22, hits give low values 1.04 | locus YLR330W, strain CHS5, hits give low values 0.99 | locus YLR342W, strain FKS1 (second series), hits give low values 0.918 | locus YLR342W, strain FKS1, hits give low values 1.04 | locus YLR357W, strain rsc2, hits give low values 1.12 | locus YLR370C, strain arc18, hits give low values 1.06 | locus YLR371W, strain rom2, hits give low values 0.981 | locus YLR384C, strain iki3, hits give low values 1.03 | locus YLR418C, strain cdc73, hits give low values 0.997 | locus YML016C, strain PPZ1, hits give low values 0.973 | locus YML032C, strain rad52, hits give low values 0.983 | locus YML120C, strain ndi1, hits give low values 1.03 | locus YML124C, strain tub3, hits give low values 0.991 | locus YMR058W, strain fet3, hits give low values 1.08 | locus YMR078C, strain ctf18, hits give low values 0.979 | locus YMR125W, strain sto1, hits give low values 1.09 | locus YMR129W, hits give low values 1.05 | locus YMR205C, strain PFK2, hits give low values 1.05 | locus YMR223W, strain ubp8, hits give low values 0.997 | locus YMR231W, strain pep5, hits give low values 1.05 | locus YMR263W, strain SAP30, hits give low values 1 | locus YMR307W, strain GAS1, hits give low values 0.965 | locus YNL067W, strain RPL9B, hits give low values 1.06 | locus YNL071W, strain lat1, hits give low values 1.02 | locus YNL153C, strain GIM3, hits give low values 1.02 | locus YNL209W, strain ssb2, hits give low values 1.03 | locus YNL233W, strain BNI4, hits give low values 1.05 | locus YNL248C, strain rpa49, hits give low values 1.07 | locus YNL250W, strain rad50, hits give low values 0.972 | locus YNL271C, strain bni1, hits give low values 0.988 | locus YNL298W, strain CLA4, hits give low values 0.98 | locus YNL307C, strain MCK1, hits give low values 0.988 | locus YNL322C, strain KRE1 (second series), hits give low values 1.04 | locus YNR049C, strain mso1, hits give low values 1.06 | locus YNR052C, strain pop2, hits give low values 0.998 | locus YOL012C, strain htz1 1.22 | locus YOL147C, strain pex11, hits give low values 0.995 | locus YOR001W, strain rrp6, hits give low values 1.03 | locus YOR061W, strain CKA2, hits give low values 0.953 | locus YOR069W, strain VPS5, hits give low values 0.985 | locus YOR070C, strain gyp1, hits give low values 1.02 | locus YOR080W, strain dia2, hits give low values 1.04 | locus YOR083W, strain WHI5, hits give low values 1.01 | locus YOR106W, strain vam3, hits give low values 1.02 | locus YOR136W, strain idh2, hits give low values 1 | locus YOR144C, strain elg1, hits give low values 0.999 | locus YOR184W, strain ser1, hits give low values 0.985 | locus YOR265W, strain rbl2, hits give low values 1.03 | locus YOR270C, strain vph1, hits give low values 1.16 | locus YOR290C, strain snf2, hits give low values 1.04 | locus YOR316C, strain cot1, hits give low values 0.994 | locus YPL051W, strain arl3, hits give low values 1 | locus YPL055C, strain LGE1, hits give low values 0.959 | locus YPL078C, strain atp4, hits give low values 1.05 | locus YPL106C, strain sse1, hits give low values 1.06 | locus YPL240C, strain hsp82, hits give low values 1.02 | locus YPL241C, strain CIN2, hits give low values 0.984 | locus YPR119W, strain clb2, hits give low values 0.988 | locus YPR141C, strain kar3, hits give low values 0.989 | locus YPR163C, strain tif3, hits give low values 0.977 | locus YPR167C, strain met16, hits give low values 0.992 | strain wtn01, hits give low values 0.976
active: locus YBR171W, strain sec66, hits give low values 1.11 [resistant] | locus YKR026C, strain gcn3, hits give low values 1.08 [resistant]
